Among all 110,000 compounds or so, about 230 (0.21%) showed an effect of 50% or more. Shown is part of a subset that was picked to be rich in strong results.
target: DPAP1 (Plasmodium falciparum, UniProt Q8IIJ9); experiment: primary screen, percent inhibition; read by cleavage of a fluorogenic dipeptide substrate; higher = more effect of the substance; parameters: species or system P. falciparum D10 trophozoite lysates; single well
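Note: 30 min substrate incubation versus DMSO and 10 µM JCP410 controls.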

DPAP1, sequence (Q8IIJ9 whole entry, looked up): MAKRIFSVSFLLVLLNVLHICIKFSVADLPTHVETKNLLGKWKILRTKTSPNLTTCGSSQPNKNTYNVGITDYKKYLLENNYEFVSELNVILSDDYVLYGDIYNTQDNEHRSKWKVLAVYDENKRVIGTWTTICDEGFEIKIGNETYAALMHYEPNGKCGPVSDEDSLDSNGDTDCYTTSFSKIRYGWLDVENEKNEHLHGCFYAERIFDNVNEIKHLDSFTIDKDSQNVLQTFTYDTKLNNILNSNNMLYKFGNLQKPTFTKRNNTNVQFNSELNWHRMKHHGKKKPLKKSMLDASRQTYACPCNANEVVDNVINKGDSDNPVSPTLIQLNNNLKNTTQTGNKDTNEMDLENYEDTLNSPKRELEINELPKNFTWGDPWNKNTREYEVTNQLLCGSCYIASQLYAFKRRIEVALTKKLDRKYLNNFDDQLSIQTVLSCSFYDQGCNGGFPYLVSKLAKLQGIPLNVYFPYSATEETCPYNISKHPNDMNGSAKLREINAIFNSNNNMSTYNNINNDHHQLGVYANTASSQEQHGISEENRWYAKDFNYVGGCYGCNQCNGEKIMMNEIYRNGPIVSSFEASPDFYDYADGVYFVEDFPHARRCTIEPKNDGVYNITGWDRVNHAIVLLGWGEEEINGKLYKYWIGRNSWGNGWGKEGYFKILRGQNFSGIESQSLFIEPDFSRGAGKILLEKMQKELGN

Structure (SMILES)	% Inhibition @ 10 uM [%]
COc1cccc(-c2[nH]c3c(C#N)cnn3c2NCCC(C)C)c1	76.4
Cc1cccc(Cc2c(C)nc3c(C(=O)NCCc4ccccc4)cnn3c2C)c1	-16.3
c1ccc(C2CCC(NCc3ccncc3)CC2)cc1 (stereo not shown)	97.8
Oc1ncnc2sc3c(c12)CCN(Cc1ccccc1)C3	6.74
CCOc1ccc(/C=C2/C=C(c3ccc(C)cc3)OC2=O)cc1OC	1.84
CCS(=O)(=O)c1nc(S(=O)(=O)c2ccc(C)cc2)c(NCCc2ccccc2)s1	-5.89
Cc1cc(C(=O)NCCc2ccccc2)c2c(C)nn(-c3ccccc3)c2n1	-6.46
CCOC(=O)C1=C(c2ccccc2)Nc2ncnn2C1c1cccc(O)c1 (stereo not shown)	3.8
CCOc1ccc(CC(=O)Nc2sc3c(c2C(N)=O)CCCC3)cc1OCC	-13.5
NC(=O)c1ccc(-n2nnnc2SCc2ccc(C(=O)O)cc2)cc1	3.05
CSc1nc(C)cc(C(F)(F)F)c1C#N	4.97
CC(=O)c1c(C)nc(S)c(C#N)c1-c1ccccc1	39.2
NC(=O)c1c(NC(=O)C2CC2)sc2c1CCCCCC2	5.39
CN(Cc1ccccc1)C(=O)c1ccc(C(C)(C)C)cc1	8.01
COc1ccc(-c2cc(-c3ccccc3)nc(S)c2C#N)cc1	43.3
Cc1ccccc1C1CC(=O)N2CN(C3CCCCC3)CSC2=C1C#N (stereo not shown)	24
COc1ccc(CCNC(=O)c2noc3c2COc2ccc(C)cc2-3)cc1OC	-4.07
Cn1nc(C(=O)NCCc2ccccc2)c2c1-c1ccccc1SC2	-0.495
CN1CCN(S(=O)(=O)c2ccccc2)CC1	-0.127
COCCCNC(=O)c1noc2c1COc1ccccc1-2	84.2
Cc1ccc(-n2nc(C)c3c(C)c(CCC(=O)NCC4CCCO4)c(C)nc32)cc1 (stereo not shown)	0.953
CCSC1=NSC2=NC(=O)/C(=C\c3c(C)[nH]c4ccccc34)C(=N)N12	4.79
CCOC(=O)c1c(NC(=O)/C=C/C(=O)O)sc2c1CCN(Cc1ccccc1)C2	-1.92
N#CCNC(=O)[C@H](CC1CCCCC1)NC(=O)c1sccc1Br	1.35

Structure (SMILES)	% Inhibition @ 10 uM [%]
CC1(c2ccccc2)CC(C)(C)N(C(=O)/C=C/c2ccccc2)c2ccccc21 (stereo not shown)	0.467
CCOC(=O)c1c(-c2ccc(F)cc2)csc1NC(=O)c1c(-c2ccccc2)noc1C	0.64
COC(=O)c1cc(OC)c(S(=O)(=O)NCc2ccccc2)cc1OC	-2.28
Cn1c(=O)c2nc(-c3ccccc3)c(-c3ccccc3)nc2n(C)c1=O	4.03
Cn1c(SCC(=O)NCCc2ccccc2)nc2c1c(=O)n(Cc1ccccc1Cl)c(=O)n2C	3.81
CC(=O)c1cccc(NC(=O)c2ccc(N(C)S(=O)(=O)c3ccc(C)cc3)cc2)c1	5.24
CCN(CC)C(=O)CSc1nc2c(c(C(F)(F)F)c1C#N)CCC2	5.64
N#Cc1c(C(F)(F)F)cc(-c2cccs2)nc1SCc1ccncc1	57.7
Cc1ccc(C2C(C#N)=C(N)SC(N)=C2C#N)c(C)c1	27.4
NCCSc1nnc2c(n1)[nH]c1ccccc12	77.5
COc1ccc(OC)c(CCNC(=O)c2noc3c2COc2ccccc2-3)c1	59.5
O=C(/C=C/c1ccco1)c1ccc(C(=O)/C=C/c2ccco2)cc1	-0.268
Cc1ccc(-c2csc(C3C(N)=NC(S)=C(C#N)C34CCCCC4)n2)cc1 (stereo not shown)	89.8
O=C(NCCc1ccccc1)c1noc2c1CCc1ccccc1-2	-7.85
COc1ccc(CN2CSC3=C(C#N)C(c4cccs4)CC(=O)N3C2)cc1 (stereo not shown)	50.8
CCC(C)NC(=O)c1ccccc1NS(=O)(=O)c1ccc(NC(C)=O)cc1 (stereo not shown)	-0.872
Cc1cccc(NC(=O)CSc2nc(-c3cccs3)cc(C(F)(F)F)c2C#N)n1	18.3
Cc1nn2c3ccccc3nc2c2ccccc12	5.3
c1ccc2c(c1)CCN(c1ncnc3c1nnn3Cc1cccc3ccccc13)C2	-0.0678
CCn1cc(CNC(=O)c2cc(-c3ccccc3OC)nc3ccccc23)cn1	-10.2
Cc1nc(O)nc(O)c1S(=O)(=O)N1CCN(CCOc2ccc(Cl)cc2)CC1	-1.38
Brc1ccc(-c2cn3nc(C4CCCCC4)sc3n2)cc1	-2.71
CC1=C(C)CC(C(=O)NCc2ccc(F)cc2)C(C(=O)O)C1 (stereo not shown)	8.6
COc1ccc2cc3cc(C(=O)NCCN(C)C)oc3nc2c1	-1.54

Structure (SMILES)	% Inhibition @ 10 uM [%]
CCc1nc(SCc2cccnc2)c(C#N)c(C(F)(F)F)c1C	0.775
CCOc1ccc(-c2cc(C)n3nc(C(=O)NCc4ccco4)cc3n2)cc1	0.221
COCCNC(=O)c1noc2c1COc1ccc(C)cc1-2	-3.77
COCCCNC(=O)Cc1coc2ccc3ccccc3c12	2.01
O=C(c1nc2ccccc2s1)c1conc1C(=O)c1cccs1	4.03
COc1ccc2c(c1)cc1c(=O)n(CC(=O)NCc3cccc(OC)c3OC)nc(C)n12	99.1
N#Cc1c(C(F)(F)F)cc(-c2cccs2)nc1SCc1nc(N)nc(N2CCOCC2)n1	64.2
O=C(NCCc1ccccc1)C1CCCN(S(=O)(=O)c2cccc3cccnc23)C1 (stereo not shown)	-4.69
CCOc1ccc(C2CC(=O)N3CN(CCO)CSC3=C2C#N)cc1 (stereo not shown)	61.2
CC(=O)c1c(C)nc(S)c(C#N)c1-c1ccc(Cl)cc1	33.7
c1ccc(CSc2nccn2Cc2ccccc2)cc1	-1.97
COCCn1c(=N)c(C(=O)NCC2CCCO2)cc2c(=O)n3cc(C)ccc3nc21 (stereo not shown)	94.3
O=c1[nH]c(=S)[nH]c2sc3c(c12)CCC1(CCCCC1)C3	5.93
COc1ccc(CNC(=O)c2noc3c2COc2ccc(C)cc2-3)cc1	-3.17
COc1ccc(C2CC(=O)N3CN(Cc4ccccc4)CSC3=C2C#N)c(OC)c1 (stereo not shown)	32.1
CCn1cc(C(=O)Nc2ccccc2C(C)C)cn1	6.1
COCCNC(=O)C1CCCN(S(=O)(=O)N(C)C2CCCCC2)C1 (stereo not shown)	-2.86
COc1ccc(S(=O)(=O)Nc2cccc(C(C)=O)c2)cc1	-1.92
CC(C)C[C@H](NC(=O)OCc1ccccc1)C(=O)NCC(=O)CN(Cc1ccco1)C(=O)OC(C)(C)C	-7.36
CCOc1cc(Br)c(C=C2C(=O)NC(=O)NC2=O)cc1OC	-2.39
COc1ccc(C(=O)NCc2nnc(SCC(=O)NC3CCCCC3)o2)cc1	76.6
O=C(O)CSC12CC3CC(CC(C3)C1)C2	-0.415

— publication PMC6919601, “Identification of Plasmodium dipeptidyl aminopeptidase allosteric inhibitors by high throughput screening” (PLoS ONE, 2019)
